Compounds without any hit were thinned out: in the full panel of roughly 83,000, 20% have a hit.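 Single-dose data. Exposure time 48 hours. Values below 10 considered active.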 A number with no mark means an inactive call. Calls of active or inactive are those of the source.
Tests used:
Assay in all cases: NCI-60 one-dose screen, 48 h (100 = growth as untreated, 0 = no growth, -100 = all killed)
Settings in all cases: 10 µM unless noted
SR leukemia = tested on: SR leukemia
RPMI-8226 leukemia = tested on: RPMI-8226 leukemia
OVCAR-8 ovarian = tested on: OVCAR-8 ovarian
OVCAR-5 ovarian = tested on: OVCAR-5 ovarian
OVCAR-4 ovarian = tested on: OVCAR-4 ovarian
SK-OV-3 ovarian = tested on: SK-OV-3 ovarian
IGROV1 ovarian = tested on: IGROV1 ovarian
OVCAR-3 ovarian = tested on: OVCAR-3 ovarian
HS 578T breast = tested on: HS 578T breast
NCI/ADR-RES ovarian = tested on: NCI/ADR-RES ovarian
T-47D breast = tested on: T-47D breast
BT-549 breast = tested on: BT-549 breast
MDA-MB-435 melanoma = tested on: MDA-MB-435 melanoma
SW-620 colon = tested on: SW-620 colon
MCF7 breast = tested on: MCF7 breast
HCT-116 colon = tested on: HCT-116 colon
HCC-2998 colon = tested on: HCC-2998 colon
KM12 colon = tested on: KM12 colon

Structure (SMILES) | growth (SR leukemia) | growth (RPMI-8226 leukemia) | growth (OVCAR-8 ovarian) | growth (OVCAR-5 ovarian) | growth (OVCAR-4 ovarian) | growth (SK-OV-3 ovarian) | growth (IGROV1 ovarian) | growth (OVCAR-3 ovarian) | growth (HS 578T breast) | growth (NCI/ADR-RES ovarian) | growth (T-47D breast) | growth (BT-549 breast) | growth (MDA-MB-435 melanoma) | growth (SW-620 colon) | growth (MCF7 breast) | growth (HCT-116 colon) | growth (HCC-2998 colon) | growth (KM12 colon)
COc1cc2c(c(OC)c1OC)C(=O)CC(c1cccc(NC(=O)c3ccccc3Br)c1)O2 (stereo not drawn) | 68.4% | 58.2% | 80.1% | 117% | 90% | 108% | 102% | 96.4% | 79.5% | 91.3% | 65.7% | 98.7% | 92.5% | 97.3% | 78.2% | 75.6% | 106% | 103%
Cc1cc(C)cc(Nc2ccc([N+](=O)[O-])c(NCCN3CCOCC3)n2)c1 | 17% | 11.5% | 20% | 52.9% | 52.6% | 50.3% | 23.5% | 2.95% (active) | 21.6% | 18.1% | 56.3% | 9.31% (active) | -30.1% (active) | 31% | 13.2% | 5.31% (active) | 9% (active) | 15.4%
NC(=O)c1ccc(NC(=O)c2oc3ccccc3c2-c2cnn(-c3ccccc3)c2)cc1 | 15.9% [50 µM] | 17.6% [50 µM] | 13.4% [50 µM] | -6.33% [50 µM] (active) | -30.5% [50 µM] (active) | 62.4% [50 µM] | 10.6% [50 µM] | 1.08% [50 µM] (active) | 5.15% [50 µM] (active) | -3.84% [50 µM] (active) | 49.8% [50 µM] | 22.2% [50 µM] | 37.7% [50 µM] | 12.8% [50 µM] | -1.73% [50 µM] (active) | 9.74% [50 µM] (active) | 28.7% [50 µM] | 34.1% [50 µM]
C=C1C(=O)O[C@H]2[C@H]1CC/C(COC(=O)c1cc3cc(F)ccc3[nH]1)=C\CC[C@@]1(C)O[C@@H]21 | -5.71% (active) | -33.3% (active) | -42% (active) | -74.2% (active) | -68.2% (active) | 26.7% | -72.1% (active) | -85.5% (active) | -14.2% (active) | -20.2% (active) | -51.8% (active) | -82.9% (active) | -82% (active) | -69.2% (active) | -61.7% (active) | -87.2% (active) | -83.4% (active) | -48% (active)
CCCCCCCC/C=C\CCCCCCCCOc1ccc(CC(=O)NCC[N+](C)(C)C)cc1 | 62.4% | 40.9% | 54.8% | 27.5% | 72.2% | 93.6% | 6.27% (active) | 83.3% | 76.7% | 94.4% | 85% | 74.3% | 86.5% | 74.2% | 73.7% | 68.2% | 43.1% | 35.7%
O=C1N[C@@H]2[C@@H](O)[C@@H](O)[C@H](O)C[C@H]2c2cc3c(c(O)c21)OCCO3 | -2.37% (active) | -28% (active) | -13.8% (active) | 3% (active) | -8.78% (active) | -10.9% (active) | -16.7% (active) | -13% (active) | -9.44% (active) | -0.441% (active) | -15.8% (active) | -17.5% (active) | 1.45% (active) | 4.85% (active) | -13.3% (active) | -3.3% (active) | -46.2% (active) | -2.6% (active)
CN1CCN(c2ccc(NC(=O)c3cncnc3Nc3ccc4c(ccn4Cc4cccc(F)c4)c3)cc2)CC1 | 10.9% | 46.1% | 34.9% | 65.5% | 66.2% | 97.4% | 77.1% | 80.8% | 68.3% | 75.8% | 48.8% | 85.6% | -79.7% (active) | 5.18% (active) | 12.8% | 13.1% | 61.6% | 46.7%
O=[N+]([O-])/C(=C\c1ccco1)c1ccccc1Cl | 55.3% | 85.9% | 81.6% | 75.4% | 69.3% | 60.1% | 75.7% | 77.9% | 84.8% | 85.5% | 36.6% | 9.05% (active) | 75.6% | 84.1% | 38.4% | 11.8% | 94.9% | 89.5%
N#C/C(=C\c1ccc(Br)cc1)c1cc2ccccc2[nH]1 | 81.2% | 78.9% | 96.8% | 93.9% | 112% | 81% | 91.4% | 107% | 98.4% | 98.7% | 74.7% | 97% | 99.1% | 93.4% | 62.2% | 84.7% | 101% | 90.7%
Cc1nn(-c2ccccc2)c(/N=C/N(C)C)c1/C=C/C(=O)c1ccc(Cl)cc1 | 23.4% | 6.91% (active) | 101% | 81.7% | 98.3% | 111% | 81.2% | 103% | 92.2% | 86.9% | 101% | 87.3% | 98.4% | 93.3% | 85.9% | 74.7% | 101% | 101%
CCCCSCC(=O)c1ccccc1 | 88.3% | 106% | 94.2% | 95.2% | 100% | 81.4% | 99.3% | 99.3% | 110% | 97.9% | 95.4% | 99.9% | 106% | 105% | 98.2% | 95.2% | 100% | 98.5%
CS(=O)(=O)Nc1cc(-c2ccc3ncnc(Nc4ccc5c(cnn5Cc5cccnc5)c4)c3c2)cnc1Cl | 21.5% | 54.7% | 75.6% | 49% | 74.6% | 58.4% | 3.96% (active) | 19.2% | -2.21% (active) | 93.2% | 0.364% (active) | 17.1% | 53.9% | 66.8% | 15.2% | 69.8% | 65.7% | 82.9%
O=C(Nc1ccc(F)cc1)Nc1ccccc1CNc1nc(Nc2ccc(OCCN3CCCC3)cc2)ncc1Cl | 2.14% (active) | -4.89% (active) | 23.1% | 16.9% | -7.62% (active) | 92.8% | 56.2% | -43.1% (active) | 74.3% | 44.5% | 100% | 84.9% | 16.3% | 27.8% | 32.5% | 21.8% | 48.6% | 49.6%
COc1ccc(C2=C/C(=C\c3ccc(Cl)cc3)C(=O)N2/N=C/c2ccc(Cl)cc2)cc1 | 88.3% | 101% | 83.5% | 103% | 79.2% | 88.6% | 91.2% | 99.6% | 91.4% | 104% | 82.1% | 101% | 104% | 98.9% | 84.5% | 109% | 108% | 90.2%
COc1cc(N2C(=O)[C@H](c3ccccc3)C2c2ccc(SC)cc2)cc(OC)c1OC (stereo partly drawn) | -5.24% (active) | -9.2% (active) | 4.09% (active) | 56.8% | 48.6% | 8.14% (active) | 13.7% | 8.73% (active) | 20.6% | 9.89% (active) | 61.9% | -6.28% (active) | -23.7% (active) | 25.2% | 6.93% (active) | 0.933% (active) | 12.6% | 10.2%
Cc1ccc(/C=C/C(=O)c2ccc(NC(=O)CSc3nc4c([nH]3)c(=O)n(C)c(=O)n4C)cc2)c(C)c1 | 30.4% | 52.6% | 40.3% | 124% | 36.9% | 30.9% | 36.3% | 13.8% | 27.4% | 82.7% | 37.2% | 69.9% | 60.7% | 49% | 39.8% | 5.13% (active) | 45.1% | 37.5%

Reference: PubChem BioAssay (NCI)
